PubChem BioAssay AID485344 (National Center for Advancing Translational Sciences (NCATS), 2010)
About 6,900 (2%) of roughly 340,000 compounds were called active. No stated cut-off is given here; in the data, active means inhibition above about 30%; inactive means below that, where a call was filed. The full list was thinned out, with actives kept by preference.

What follows are compounds tested against D(2) dopamine receptor (Homo sapiens) (UniProt P14416) (assay: HTS Assay for Allosteric Antagonists of the Human D2 Dopamine Receptor: Primary Screen for Antagonists). Settings: HEK293 TREx D2 cells, calcium flux, dopamine EC80; at 10 µM; active compounds read high.
Method in brief: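 Compounds are added to dye-loaded, induced HEK293 T-REx cells coupled to calcium release via D2; after a 3 min kinetic read an EC80 dopamine stimulus is given and fluorescence is recorded for 3 more min.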
Further: 0% is about no effect.

Sequence of D(2) dopamine receptor (Homo sapiens) (P14416 whole entry, looked up): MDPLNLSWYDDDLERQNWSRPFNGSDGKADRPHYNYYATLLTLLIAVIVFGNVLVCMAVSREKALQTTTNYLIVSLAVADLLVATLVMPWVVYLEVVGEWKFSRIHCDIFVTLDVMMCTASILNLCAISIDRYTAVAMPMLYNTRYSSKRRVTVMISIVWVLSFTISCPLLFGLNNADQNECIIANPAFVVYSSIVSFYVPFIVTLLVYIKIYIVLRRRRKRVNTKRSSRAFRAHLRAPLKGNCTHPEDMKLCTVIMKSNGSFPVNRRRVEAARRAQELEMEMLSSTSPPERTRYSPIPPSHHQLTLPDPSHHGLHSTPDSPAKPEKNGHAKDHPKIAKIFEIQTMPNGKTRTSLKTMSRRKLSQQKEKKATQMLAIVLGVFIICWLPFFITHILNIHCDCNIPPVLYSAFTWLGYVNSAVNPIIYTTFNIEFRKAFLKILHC

SMILES | inhibition
CN1CCC(N(C)S(=O)(=O)c2ccc(NC(=O)c3cccc(C#N)c3)cc2)CC1 | -21.6% (inactive)
N#C[C@]1(S(=O)(=O)c2ccccc2)C[C@@H]2ON=C(c3cccc(Br)c3)[C@@H]2C1 | 41.5% (active)
Cc1cccc(NC(=O)CCN2CC(C)CC(C)C2)c1 (stereo not given) | 4.5% (inactive)
CNC(=O)C1CC(=O)N(c2ccc(OCC(=O)Nc3ccccc3C)cc2)C1 (stereo not given) | 12.9% (inactive)
COC(=O)c1cccc(NC(=O)CN2CCC(NC(=O)c3cc(OC)c(OC)c(OC)c3)CC2)c1 | -8.24% (inactive)
C=C1CCC(N(O)c2cc(C)on2)C(=C)CCC2C1CC2(C)C (stereo not given) | -0.609% (inactive)
O=C(COC(=O)c1ncc(Cl)c(Cl)c1Cl)NCc1ccccc1 | 6.01% (inactive)
CCc1ccc(CNC(=O)C2CCCN(c3nc4ccccc4o3)C2)cc1 (stereo not given) | 39.6% (active)
CCOc1ccc2oc(C(=O)N(CC)CC(=O)Nc3ccc(NC(C)=O)cc3)c(C)c2c1 | -21.5% (inactive)
COC(=O)c1cccc(NC(=O)c2cccc(N3C(=O)CCC3=O)c2)c1 | 0.805% (inactive)
CC(=O)Nc1ccc(S(=O)(=O)N2CCC(C(=O)N[C@@H](Cc3ccccc3)C(=O)O)CC2)cc1 | -23.4% (inactive)
CCCn1nc(C(=O)NNC(=O)CSCC(=O)Nc2cc(C)on2)c2ccccc2c1=O | 5.99% (inactive)
O=C(CSc1nc2ccccc2[nH]1)N/N=C/C=C\c1ccccc1[N+](=O)[O-] | -1.1% (inactive)
Cc1ccsc1C(=O)NC1CCCCC1C (stereo not given) | -11.1% (inactive)
CCN(CC)CCNC(=O)CCCCCn1c(=O)[nH]c2cc(C(=O)OC)ccc2c1=O | -2.71% (inactive)
CCCn1nc(C(=O)Nc2ccc3nc(C)sc3c2)c2ccccc2c1=O | 31% (active)
Cc1ccc(S(=O)(=O)N(C)CC(=O)OCC(=O)N2CC(=O)Nc3ccccc32)cc1 | 36.8% (active)
COc1ccc(S(=O)(=O)N2CCOCC2)cc1NC(=O)Cc1coc2cc(C)ccc12 | -8.41% (inactive)
CC1CCCCC1NC(=O)COC(=O)Cc1ccc(Cl)cc1 (stereo not given) | -14.4% (inactive)
Cc1ccc(-c2nn(-c3ccccc3)cc2C(=O)NC2CCC(O)CC2)cc1 (stereo not given) | 11.3% (inactive)
COc1ccccc1C(=O)NCC(=O)NCCSc1ccc(Br)cc1 | -18.2% (inactive)
CS(=O)(=O)N1CCC(C(=O)N2CCN(c3ccccc3)CC2)CC1 | 47.3% (active)
Cc1occc1-c1nnc(SCC(=O)NC2CCCCC2)o1 | 6.65% (inactive)
CCN1CCN(CCCCOc2ccccc2F)CC1 | 3.79% (inactive)

SMILES | inhibition
CC(=O)Nc1ccc(NC(=O)C(NS(=O)(=O)c2ccc3c(c2)OCCO3)C(C)C)cc1 (stereo not given) | -6.92% (inactive)
N#Cc1ccc(COC(=O)Cn2nnc(-c3ccccc3)n2)cc1 | 32.5% (active)
CCCCC(=O)NNC(=S)NC(=O)C(c1ccccc1)c1ccccc1 | 40.2% (active)
O=C(NNC(=O)c1ccc(-n2cncn2)c([N+](=O)[O-])c1)c1ccccc1 | 1.81% (inactive)
CC1CCN(c2ccc([N+](=O)[O-])c(SCCO)c2)CC1 | -11.8% (inactive)
CCOC(=O)C1CCCN(C(=O)COc2ccc(N(C)S(=O)(=O)c3ccc(C)cc3)cc2)C1 (stereo not given) | 15.8% (inactive)
CCc1ccc(CCC(=O)Nc2ccc(S(N)(=O)=O)cc2)o1 | 43.5% (active)
Cc1ccc(NC(=O)Nc2cc(-c3ccccc3)nn2C)cc1Cl | -13.2% (inactive)
Cc1cc(C)n2nc(C(=O)OCC(=O)N(CCC#N)c3ccc(F)cc3)nc2n1 | -5.33% (inactive)
Cc1ccc(CNC(=O)c2cccc3c2C(=O)c2ccc(N4CCC(C)CC4)cc2S3(=O)=O)cc1 | -2.45% (inactive)
COc1ccccc1N1CCN(C(=O)c2ccc(Cl)c(S(=O)(=O)N3CCCC3)c2)CC1 | -0.604% (inactive)
CCc1cccc(C)c1NC(=O)COC(=O)CC1CCCC1 | -13.9% (inactive)
COc1ccc(N(CC(=O)N/N=C/c2cccc3c2OCCO3)S(=O)(=O)c2ccc(NC(C)=O)cc2)cc1 | 44.5% (active)
CC(=O)c1ccc(N2CCN(C(=O)c3ccc(Cl)c(S(=O)(=O)NC4CC4)c3)CC2)c(F)c1 | 8.05% (inactive)
CCC[C@H]1CCCC/C=C\CCCC(=O)OCCN1C(=O)OC(C)(C)C | -5.66% (inactive)
O=c1ccc(S(=O)(=O)N2CCCC2)cn1Cc1nc(-c2ccccc2)no1 | 15.2% (inactive)
COc1ccccc1/C=C/CN1CCC(CO)(Cc2ccccc2)CC1 | 53.2% (active)
CCOC(=O)Cn1c(CN(Cc2ccccc2)Cc2ccccc2)nc2c1c(=O)[nH]c(=O)n2C | -7.46% (inactive)
CS(=O)(=O)N(CC(=O)N1CCCCCC1)c1cccc(Cl)c1Cl | -0.797% (inactive)
CCN1CCCC1Cn1cnc2c([nH]c3cc(OC)ccc32)c1=O (stereo not given) | 24.3% (inactive)
O=C(CSc1nc2[nH]c(=O)[nH]c(=O)c2s1)Nc1cccc(F)c1 | -3.77% (inactive)
Cc1ccccc1OCCC(=O)OCC(=O)NCCc1ccc(S(N)(=O)=O)cc1 | -20% (inactive)
CSc1ncccc1C(=O)Nc1ccc2c(c1)OCO2 | -3.04% (inactive)
OCC1(CCc2ccccc2)CCN(Cc2ccc3nsnc3c2)CC1 | 36.1% (active)

SMILES | inhibition
COc1ccc(CN2CCC(c3nc4ccc(Cl)cc4[nH]3)CC2)cc1 | 59.7% (active)
O=C(CCc1ccc(S(=O)(=O)N2CCOCC2)cc1)Nc1ccc2ccccc2c1 | -58.3% (inactive)
CC(=O)Nc1ccc(S(=O)(=O)N2CCN(CCCOc3cc(C)ccc3C)CC2)cc1 | 3.73% (inactive)
COc1ccccc1OCC(O)CN1CCOCC1 (stereo not given) | 3.41% (inactive)
CC(C)[C@@H](NC(=O)OC(C)(C)C)C(=O)NCC1CCC(C(=O)N[C@@H](Cc2ccccc2)C(=O)O)CC1 (stereo not given in full) | 31.8% (active)
C=CCN(CC=C)CCOc1ccccc1[N+](=O)[O-] | 6.41% (inactive)
Cn1c(SCC(=O)c2cccs2)nnc1-c1ccco1 | -10.8% (inactive)
O=C(Nc1ccccn1)C1CCN(S(=O)(=O)c2ccc3c(c2)OCCO3)CC1 | -2.31% (inactive)
CSCCC(NC(=O)COc1ccccc1)C(=O)N(C)CC(=O)Nc1ccc(C)cc1 (stereo not given) | -24.9% (inactive)
COc1ccccc1N1CCN(C(=O)c2c(-c3c(Cl)cccc3Cl)noc2C)CC1 | 40% (active)
CCOc1ccc(S(=O)(=O)N2CCCCC2)cc1NC(=O)CN1CCCC1c1cccs1 (stereo not given) | 19.6% (inactive)
C=CCSc1ccc(S(=O)(=O)N2CCN(C)CC2)cn1 | 6.94% (inactive)
COc1ccccc1C(CNC(=O)c1cccc(S(=O)(=O)Nc2ccc(F)cc2)c1)N(C)C (stereo not given) | -19.6% (inactive)
Cc1ccc(S(=O)(=O)N(CC(O)CN2CCCCC2)c2cccc([N+](=O)[O-])c2)cc1 (stereo not given) | 35.8% (active)
CC(=O)c1cccc(NC(=O)CN2C(=O)c3cccnc3Oc3ccc(Cl)cc32)c1 | 8.77% (inactive)
N#CCCN(C(=O)COC(=O)C1CCN(c2ccc(C(F)(F)F)cn2)CC1)c1ccc(F)cc1 | 5.59% (inactive)
CC(C)OP(=O)(OC(C)C)C(Nc1ccccc1)c1cccc([N+](=O)[O-])c1 (stereo not given) | 4.68% (inactive)
O=C(CN1CCCCCC1)Nc1ccc(S(=O)(=O)N2CCCCC2)cc1 | -6.5% (inactive)
CC(=O)c1ccc(S(=O)(=O)Nc2ccc(-c3ccc4nncn4n3)cc2)cc1 | 12.5% (inactive)
Cc1ccc(S(=O)(=O)N2[C@@H](c3cccc(Cl)c3)C(C(=O)O)=CC[C@H]2c2ccc(Cl)c(Cl)c2)cc1 | -1.92% (inactive)
OCCNCCOc1ccc(Cl)c(Cl)c1 | 33.4% (active)
CC(OC(=O)CNC(=O)c1ccc(Cl)c([N+](=O)[O-])c1)C(=O)NCc1ccco1 (stereo not given) | 26.5% (inactive)
CN(CC(=O)NC1CCCCC1)S(=O)(=O)c1ccc(Br)s1 | 3.02% (inactive)
CC1Cc2ccccc2N1S(=O)(=O)c1cccc(C(=O)NCC(c2ccco2)N2CCCC2)c1 (stereo not given) | -15% (inactive)

SMILES | inhibition
Cc1cccc(Nc2nnc(SCC(=O)c3c(N)n(C4CC4)c(=O)[nH]c3=O)s2)c1C | -24.6% (inactive)
CCn1cc(C(=O)NCc2ccc3c(c2)OCO3)c2cc(OC)c(OC)cc2c1=O | -9.78% (inactive)
CCCCC(CCC(=O)Nc1ccc(C(=O)OCC)cc1)C(=O)O (stereo not given) | 4.1% (inactive)
COc1ccc(C2(C)ON(c3ccccc3C(F)(F)F)C2=O)cc1 (stereo not given) | -4.74% (inactive)
COc1cccc(N2CC(C(=O)Nc3c(C)cccc3C)CC2=O)c1 (stereo not given) | -21.9% (inactive)
COc1ccc(F)cc1C(=O)COC(=O)c1n[nH]c(=O)c2ccccc12 | -10.9% (inactive)
CCCc1nc2ccccc2c(C(=O)OCC(=O)c2ccc3c(c2)NC(=O)CO3)c1CC | -8.13% (inactive)
CC(C)C(NC(=O)c1c(F)cccc1F)C(=O)NCc1ccncc1 (stereo not given) | -6.22% (inactive)
O=C(c1ccccc1)c1ccc(OCC(O)CN2CCCC2)cc1 (stereo not given) | 71.8% (active)
CCOc1ccccc1/C=c1\sc2nc(-c3ccco3)nn2c1=O | 33.5% (active)
O=C1C=C(c2cccc(Cl)c2O)C[C@@H](c2ccc(F)cc2)C1 | 6% (inactive)
COc1ccccc1Nc1nnc(SC(C)C(=O)NC2CC2)s1 (stereo not given) | -7.77% (inactive)
O=C(CCN1CCN(c2ccccc2)CC1)NNC(=S)Nc1ccccc1 | 61.2% (active)
CCc1ccc(Nc2n[n+](-c3ccccc3)c(-c3cccc(Cl)c3Cl)s2)cc1 | 6.13% (inactive)
CC(=O)c1ccc(OCCCC(=O)Nc2ccc(C)c(S(=O)(=O)N3CCOCC3)c2)cc1 | 6.79% (inactive)
CC(C)N(C(=O)CSc1nnc(NC2CC2)s1)c1ccccc1 | -9.12% (inactive)
Cc1cc(C(=O)Nc2nnc(C3CC3)s2)c(C)s1 | 3.85% (inactive)
COc1cc(C(C)=O)ccc1OC(C)C(=O)Nc1ccc(S(=O)(=O)N2CCCC2)cc1 (stereo not given) | -10.1% (inactive)
CC(C)CN(C(=O)CSc1nncn1C)C1CCS(=O)(=O)C1 (stereo not given) | -28.1% (inactive)
O=C(CN1CCN(c2ccc(F)cc2)CC1)Nc1ccccc1 | -19.8% (inactive)
c1nc(COc2nsnc2N2CCOCC2)cs1 | 36.2% (active)
COc1ccccc1N1CCN(CC(=O)Nc2ccnn2C2CCCC2)CC1 | 14.3% (inactive)
O=C1c2oc3ccc(Br)cc3c(=O)c2C(c2cccc(F)c2)N1CCO (stereo not given) | 24.1% (inactive)
